Hits are enriched below; roughly 17% of the tested compounds scored in any of these assays.
TDP1 cell noCPT: qHTS for Inhibitors of human tyrosyl-DNA phosphodiesterase 1 (TDP1): qHTS in cells in absence of CPT; DT40 Tdp1-/- hTDP1 cells, no CPT, ATP luminescence, 48 h; Potency, µM (doses to about 46.2 µM), without a hit: at the top dose activity change, negative = growth inhibition, actives largely listed as inhibitors; 420,000 compounds, 15% hits; AID 686978, 2013; also: % is scaled to controls: 0 for no effect and ±100 for the full control effect; nearly all actives have a fitted effect of over 55% in size
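Stably hTDP1-transfected Tdp1-null chicken DT40 cells were treated with library compounds minus camptothecin and grown for at least 48 hr at 37 °C, after which cellular ATP was quantified by luminescence.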
TDP1 block: qHTS Assay for Inhibitors of Tyrosyl-DNA Phosphodiesterase (TDP1) | Potency, µM (titrated, usually from 130 µM), without a hit: at the top dose activity change, negative = inhibition, actives largely listed as inhibitors | AID 485290, 2010 | recombinant TDP1, AlphaScreen DNA substrate cleavage | 350,000 compounds, 0.28% hits; also: % is scaled to controls: 0 for no effect and ±100 for the full control effect; nearly all actives have a fitted effect of over 40% in size
Target sequence (Q9NUW8 whole entry, looked up): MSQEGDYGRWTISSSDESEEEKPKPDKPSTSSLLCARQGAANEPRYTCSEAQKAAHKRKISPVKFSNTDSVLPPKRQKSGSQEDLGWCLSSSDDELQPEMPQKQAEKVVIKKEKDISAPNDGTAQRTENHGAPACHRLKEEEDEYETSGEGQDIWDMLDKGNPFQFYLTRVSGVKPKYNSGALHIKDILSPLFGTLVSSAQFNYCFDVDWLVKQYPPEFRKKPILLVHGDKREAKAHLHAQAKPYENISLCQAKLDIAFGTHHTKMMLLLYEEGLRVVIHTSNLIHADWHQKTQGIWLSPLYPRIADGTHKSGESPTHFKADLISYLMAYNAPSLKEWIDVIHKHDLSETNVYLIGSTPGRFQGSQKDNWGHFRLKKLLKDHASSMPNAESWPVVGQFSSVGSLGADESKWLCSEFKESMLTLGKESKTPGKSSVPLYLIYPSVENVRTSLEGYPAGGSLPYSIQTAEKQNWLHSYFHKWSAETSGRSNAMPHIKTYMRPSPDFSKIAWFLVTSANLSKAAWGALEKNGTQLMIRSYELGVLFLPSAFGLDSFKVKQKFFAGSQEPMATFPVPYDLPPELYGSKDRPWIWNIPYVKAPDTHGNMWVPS
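Recombinant E. coli-expressed Tdp1 (1 nM) preincubated with compound 15 min at RT, then 5'-biotin/3'-phosphotyrosine-FITC DNA substrate (15 nM) added for 5 min. AlphaScreen beads (10 ug/ml) added, 10 min RT; tyrosine-FITC cleavage read as signal loss.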
DT40 TDP1 CPT: qHTS for Inhibitors of human tyrosyl-DNA phosphodiesterase 1 (TDP1): qHTS in cells in presence of CPT | chicken DT40 Tdp1-/-;hTDP1 cells + 20 nM CPT, ATP luminescence, 48 h | Potency, µM (series often up to 46.2 µM), for the others: top-dose activity change, negative = growth inhibition, most hits filed as inhibitors | 420,000 compounds, 12% hits | AID 686979, 2013; also: % is scaled to controls: 0 for no effect and ±100 for the full control effect; nearly all actives have a fitted effect of over 55% in size
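Chicken DT40 Tdp1-/- cells complemented with human TDP1, 400 cells/well, exposed to compounds plus 20 nM camptothecin for at least 48 h at 37 C; viability read as ATP content by CellTiter-Glo luminescence.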
ClpP mod: qHTS Assay for Activators of ClpP | AID 651965, 2013 | purified B. subtilis ClpP, FRET peptide cleavage, 20 min | Potency, µM (doses to about 57.5 µM), for inactives: top-dose activity change, negative = active | 340,000 compounds, 1.9% hits; active = well fitted falling curve with a large enough effect; inconclusive = small, poorly fitted or top-dose-only effect; inactive = no such curve, though single readings can be large or run the other way; also: the source files actives as falling curves though it sought activators and does not explain the sign; nearly all actives have a fitted effect of over 65% in size
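Purified B. subtilis ClpP, 10 microg/mL final in Tris/HCl pH8 with KCl, BSA, glycerol and Tween-20, cleaved an Abz/nitrotyrosine-quenched decapeptide. Fluorescence (ex 320, em 430) was read at 0 and 20 min at room temperature. Delta was normalized to 5.8 microM ADEP and DMSO/no-enzyme controls.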
* hit, by the source's call; ? = inconclusive; . = not tested or not shown; [ ] = dose if it differs, or a comment. Unless noted, calls follow the shape of the dose curve; as a rule, active = well fitted curve in the direction sought with a large enough effect; inconclusive = small, poorly fitted or top-dose-only effect, or another doubt; inactive = no such curve, though single readings can be large; an effect the other way counts as inactive or inconclusive. Potency is read from the fitted curve at half-maximal effect.

SMILES	TDP1 cell noCPT	TDP1 block	DT40 TDP1 CPT	ClpP mod
COc1ccc(N2CCN(C(=O)CN(c3ccc(OC)cc3)S(=O)(=O)c3ccccc3)CC2)cc1	23µM*	10%	13µM*	0%
Cc1ccc(OCCCCNC2CCCC(C)C2C)c(C)c1 (stereo not drawn)	7.3µM*	-8%	8.2µM*	.
COC(=O)N1[C@H](C)C=C[C@]1(Cc1ccccc1)C(=O)OC	-5%	6%	-13%	0%
COc1ccc(N=C2S/C(=C\c3ccc(C)s3)C(=O)N2CC(C)C)cc1	-29%	4%	-25%	-1%
Cc1ccc(C)c(-n2c(-c3cccnc3)n[nH]c2=S)c1	-21%	?	32%	.
CN(C)CCNC(=O)c1cccc(-c2cnc3c(NC=O)cc(-c4cccc(F)c4)cn23)c1	?	.	?	-12%
O=C1/C(=C\c2cc([N+](=O)[O-])ccc2O)SC(=S)N1Cc1ccc(Cl)cc1	3.7µM*	.	16µM*	1%
CCOC(=O)c1ccc(NC(=O)C(CC)Sc2nncn3c2cc2oc(C)cc23)cc1 (stereo not drawn)	?	5%	?	-3%
Cc1ccc(NC(=O)c2cnc(N3CCCCC3)c3ccccc23)cc1Cl	?	-10%	21µM*	32µM*
COc1ccc(S(=O)(=O)NCc2ccccn2)cc1NC(=O)c1ccccc1	4.1µM*	11%	4.6µM*	.
O=C(Cn1nnc(-c2cccs2)n1)Nc1ccccc1C(F)(F)F	-27%	5%	1%	0%
C[C@@H](C(=O)NC1CCCC1)N1C(=O)N2CCc3c([nH]c4ccccc34)[C@@]2(C)C1=O	?	.	21µM*	-4%
Cc1nc(N)sc1C(=O)OCC(C)C	7%	0%	-21%	0%
CCOc1ccc(CCNC(=O)c2cccc(-n3c(C)nc4cccnc43)c2)cc1	16µM*	8%	23µM*	-2%
COc1ccccc1Nc1nc(-c2sc(NC(=O)CC(C)C)nc2C)cs1	?	9%	?	-5%
Cc1nc(N2CCC(C)CC2)c2c(C)c(C(=O)Nc3cccc(C(F)(F)F)c3)sc2n1	?	-2%	?	.
O=C(NCc1cccs1)C1CCN(c2ccc(S(=O)(=O)N3CCOCC3)cc2Cl)CC1	2.6µM*	4%	3.7µM*	1%
CS(=O)(=O)Nc1cccc2cccnc12	4.6µM*	8%	4.6µM*	-1%
CN(C)c1ccc(CNc2nc(-c3ccco3)nn2C(=O)c2cccc([N+](=O)[O-])c2)cc1	-21%	9%	-17%	-3%
O=C(Cn1cc(C(F)(F)F)ccc1=O)N/N=C/c1ccccc1O	7.3µM*	4%	16µM*	-5%
O=C(NCc1ccc2c(c1)OCO2)c1ccc2c(c1)N(Cc1c(F)cccc1Cl)C(=O)c1ccccc1S2	-24%	5%	-4%	-7%
CSc1cccc(NC(=O)/C=C/c2ccc(Cl)cc2)c1	?	2%	?	-5%
O=C(Nc1ccc2c(c1)CCC2)c1ccccc1	16µM*	-3%	?	-4%
CC(=O)NS(=O)(=O)c1ccc(NC(=O)c2cc(-c3cccs3)nc3ccccc23)cc1	-26%	5%	4%	?
COc1ccc(C2CC(O)(c3ccccc3)Oc3c(C)ccc(C(C)C)c32)cc1 (stereo not drawn)	.	12%	.	.
SMILES	TDP1 cell noCPT	TDP1 block	DT40 TDP1 CPT	ClpP mod
C=CCC[C@@H](Cc1ccc(F)cc1)C(=O)OC[C@@H](Cc1c[nH]c2ccccc12)NC(=O)[C@H](CC=C)CC(=O)NCCO	18µM*	3%	?	0%
O=C(NCc1cc(C(F)(F)F)cc(C(F)(F)F)c1)C12CN(Cc3ccccc3)CC1C(c1cccc([N+](=O)[O-])c1)=NO2 (stereo not drawn)	-15%	8%	-15%	1%
COc1ccc(CNC(=O)C(c2ccco2)N(C(=O)c2ccccn2)c2ccccc2)cc1 (stereo not drawn)	23µM*	0%	10µM*	-1%
C[C@@H]1CC[C@]2(C(=O)O)CC[C@]3(C)C(=CCC4[C@]56CC[C@@](O)(OC5)C(C)(C)C6CC[C@]43C)C2[C@H]1C (stereo partly drawn)	18µM*	.	13µM*	2%
COc1ccc(CN2CCN(c3ccc(F)cc3)CC2)c(OC)c1OC	?	5%	?	1%
N#C/C(=C(/O)C(Cl)(Cl)Cl)c1nc2ccccc2[nH]1	9.2µM*	.	8.2µM*	2%
CCN(CC(=O)Nc1ccccc1C(F)(F)F)C(=O)c1ccc(NC(=O)c2cccs2)cc1	21µM*	.	15µM*	0%
CCCn1nc(C(=O)Nc2ccc(-n3cnnn3)cc2)c2ccccc2c1=O	12µM*	-4%	?	.
CC(=O)Nc1ccc(OCc2cccc(C3Nc4ccccc4C(=O)N3Cc3ccco3)c2)cc1 (stereo not drawn)	.	0%	.	.
COc1cc(Cl)nn(-c2ccccc2)c1=O	-11%	4%	?	1%
CC(C)CCNC(=O)Cn1cc(S(=O)(=O)Cc2ccc(F)cc2)c2ccccc21	?	0%	26µM*	-1%
O=C(O)CCCN1C(=O)/C(=C\C(Cl)=C\c2ccccc2)SC1=S	21µM*	.	18µM*	0%
Cc1c(C(=O)NC2CCCC2)sc2ncnc(NCCN(C)C)c12	7%	.	-5%[9.04 µM]	.
CCOc1cc(C(=O)Nc2cc3c(cc2N2CCCC2)n(C)c(=O)c(=O)n3C)cc(OCC)c1OCC	-24%	-10%	-3%	4%
O=C(c1ccc(S(=O)(=O)c2cccc(Cl)c2)c([N+](=O)[O-])c1)N1CCN(Cc2ccccc2)CC1	5.8µM*	9%	3.7µM*	1%
Nc1cc(N)cc(-c2nc3ccccc3[nH]2)c1	18µM*	11%	10µM*	?
Cc1csc2nc(-c3cccc(NC(=O)c4ccccc4Cl)c3)cn12	18µM*	5%	18µM*	-4%
Cc1ccc(OCC(=O)N/N=C/C=C/c2ccco2)cc1	7.3µM*	7%	8.2µM*	1%
Cc1ccc(SCc2ccc(C(=O)N3CCCCC3)cc2)cc1	?	-4%	-10%	0%
OCC(O)CO	-1%	-2%	9%	.
O=C(COC(=O)c1ccc(F)cc1F)Nc1ccc2c(c1)OCO2	-23%	.	-21%	-6%
CCn1c(=NC(=O)C2COc3ccccc3O2)sc2c(OC)ccc(OC)c21 (stereo not drawn)	15µM*	4%	?	?
CCOc1ccc(NC(=O)C(=O)NCC(c2cccnc2)N2CCc3ccccc32)cc1 (stereo not drawn)	3.7µM*	1%	4.1µM*	1%
Cc1ccc(-n2nc3c(N4CCC(C(=O)NCCc5ccco5)CC4)nnc(C)c3c2C)cc1	?	4%	21µM*	?
O=C(/C=C/c1ccccc1)Nc1ccc(Cl)cn1	3.3µM*	-2%	2.6µM*	.
Cc1ccc(S(=O)(=O)N2CCOCC2)cc1C(=O)OCC(=O)NCCc1ccccc1	?	-1%	?	0%
CCOC(=O)N1CCN(C(=O)c2ccc3c(=O)n(Cc4ccc(OC)cc4)c(=S)[nH]c3c2)CC1	?	5%	?	0%
CC1CCCCN1C(=O)COC(=O)c1ccc(=O)n(Cc2ccccc2)n1 (stereo not drawn)	-11%	.	-22%	.

Screening results (PubChem BioAssay)
